# Test results from PubChem BioAssay AID743318 (Broad Institute, 2014).
# Entries with a potency or affinity are not part of this list. Calls of active or inactive are those of the source.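 How the source made its calls: active means cytotoxic signal drop whose half-maximal concentration is at most twice the top valid dose; inconclusive means flat drop between 30% and 70%, or poor fit; inactive means the rest.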
# Assay: A549 cell cytotoxicity, dose response, cytotoxicity control, plate reader, dry powder, set 7 (AID 743318)
# Details: A549 viability, CellTiter-Glo ATP luminescence, 72 h; series mostly up to 26 µM; activity change, negative = cytotoxic: at the top concentration
Compound,"activity change, negative = cytotoxic",outcome
S=c1[nH]c2ccccc2n1CCOc1ccccc1Cl,6.89% (inactive),–
Cc1ccc(OCCn2cnc3ccccc32)c(C(C)C)c1,11.1% (inactive),–
CC(C)(C)c1ccc(OCCn2c(=S)[nH]c3ccccc32)cc1,18.4% (inactive),–
Fc1ccc2c(c1)[nH]c(=S)n2CCOc1ccccc1,–,inactive
Cc1ccccc1OCCn1c(=S)[nH]c2ccccc21,-0.861% (inactive),–
